# PubChem BioAssay AID1159580 (chemical genetic matrix, 2015)
# The whole screen tested about 5,500 compounds, of which about 2,000 (36%) were called active. About 18% were inconclusive and are not listed. The list shows a part of the results. A number with no mark means an inactive call. No stated cut-off is given here; in the data, active means normalized growth mostly below about 0.91 (no sharp cut-off); inconclusive means no clear call, values can overlap the other calls; inactive means mostly above about 0.92.
# Test: chemical genetic growth profiling, strain panel (AID 1159580);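 further: tested at 20 µM; growth read once vehicle control cultures reached saturation at 30 °C; 1 = growth at the plate median or of vehicle wells; lower values mean less growth of the strain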
# Details: growth OD
compound,measurement,setting,value
Clc1cccc(NC2=NCCS2)c1Cl,normalized growth,"S. cerevisiae deletion strains, locus YAL013W, strain DEP1, active compounds read low",0.995
same,normalized growth,"S. cerevisiae deletion strains, locus YBR229C, strain ROT2, active compounds read low",1
same,normalized growth,"S. cerevisiae deletion strains, locus YDL101C, strain DUN1, active compounds read low",1.03
same,normalized growth,"S. cerevisiae deletion strains, locus YDR150W, strain NUM1, active compounds read low",0.984
same,normalized growth,"S. cerevisiae deletion strains, locus YEL061C, strain CIN8, active compounds read low",0.974
same,normalized growth,"S. cerevisiae deletion strains, locus YGR078C, strain PAC10, active compounds read low",1
same,normalized growth,"S. cerevisiae deletion strains, locus YHR030C, strain SLT2, active compounds read low",0.698
same,normalized growth,"S. cerevisiae deletion strains, locus YHR087W, strain rtc3, active compounds read low",1.02
same,normalized growth,"S. cerevisiae deletion strains, locus YJL187C, strain SWE1, active compounds read low",1
same,normalized growth,"S. cerevisiae deletion strains, locus YJR043C, strain POL32, active compounds read low",1.01
same,normalized growth,"S. cerevisiae deletion strains, locus YJR075W, strain HOC1, active compounds read low",1.02
same,normalized growth,"S. cerevisiae deletion strains, locus YKL190W, strain CNB1, active compounds read low",0.996
same,normalized growth,"S. cerevisiae deletion strains, locus YLR039C, strain RIC1, active compounds read low",0.721 (active)
same,normalized growth,"S. cerevisiae deletion strains, locus YLR058C, strain SHM2 (second series), active compounds read low",1
same,normalized growth,"S. cerevisiae deletion strains, locus YLR085C, strain ARP6, active compounds read low",0.931
same,normalized growth,"S. cerevisiae deletion strains, locus YLR262C, strain YPT6, active compounds read low",0.817
same,normalized growth,"S. cerevisiae deletion strains, locus YML094W, strain GIM5, active compounds read low",1.03
same,normalized growth,"S. cerevisiae deletion strains, locus YMR219W, strain ESC1, active compounds read low",1.01
same,normalized growth,"S. cerevisiae deletion strains, locus YMR263W, strain SAP30, active compounds read low",0.969
same,normalized growth,"S. cerevisiae deletion strains, locus YMR307W, strain GAS1, active compounds read low",0.776
same,normalized growth,"S. cerevisiae deletion strains, locus YNL128W, strain TEP1, active compounds read low",1.02
same,normalized growth,"S. cerevisiae deletion strains, locus YNL153C, strain GIM3, active compounds read low",1
same,normalized growth,"S. cerevisiae deletion strains, locus YNL298W, strain CLA4 (second series), active compounds read low",0.946
same,normalized growth,"S. cerevisiae deletion strains, locus YNL322C, strain KRE1, active compounds read low",0.994
same,normalized growth,"S. cerevisiae deletion strains, locus YNR030W, strain Alg12, active compounds read low",0.971
same,normalized growth,"S. cerevisiae deletion strains, locus YOL006C, strain TOP1, active compounds read low",0.722 (active)
same,normalized growth,"S. cerevisiae deletion strains, locus YPL055C, strain LGE1, active compounds read low",0.953
same,normalized growth,"S. cerevisiae deletion strains, locus YPL241C, strain CIN2, active compounds read low",1.05
same,normalized growth,"S. cerevisiae deletion strains, locus YPR135W, strain CTF4, active compounds read low",0.928
same,normalized growth,"S. cerevisiae strains, strain wild type, active compounds read low",0.983
